The text below walks through data of PubChem BioAssay (NCI).

“And” between values parts separate entries of the source, which are not always exact repeats. Identical values can stand only once. About 83,000 compounds went through this panel and 20% of them were active in at least one assay; those are over-represented in the sample as a whole.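 In brief: 96-well plates, 48 h treatment, single concentration, percent growth endpoint.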 Where a structure was tested more than once in an assay, its records may differ in their call. The source made the active and inactive calls. How the source made its calls: active means growth percent below 10; inactive means the rest.

Some test systems named below: DU-145 prostate; K-562 leukemia; MALME-3M melanoma; MDA-MB-231 breast; RXF 393 renal; SF-268 CNS; SF-295 CNS; SF-539 CNS; UACC-257 melanoma; M14 melanoma.
Assay in all cases: NCI-60 one-dose screen, 48 h (100 = growth as untreated, 0 = no growth, -100 = all killed)
Holding throughout (conditions): 10 µM unless noted

In the case of `CCN(CC)CCCC(CNc1ccnc2cc(Cl)ccc12)c1ccc(Cl)cc1` (stereo not given), the growth was 34.5% (inactive) and 29.6% (inactive) in the test on DU-145 prostate; -69% (active) and -71% (active) in the test on K-562 leukemia; -91.3% (active) and -77.4% (active) with MALME-3M melanoma; -58.2% (active) and 38.7% (inactive) with MDA-MB-231 breast; -64.7% (active) and 22.7% (inactive) in the test with RXF 393 renal; -19.4% (active) and -34.3% (active) with SF-268 CNS. The growth with SF-295 CNS was -69.7% (active) and -71.8% (active); in the test on SF-539 CNS, -87.6% (active) and -92.2% (active); in the test on UACC-257 melanoma, -67.8% (active) and -86.2% (active); with M14 melanoma it was -84.7% (active) and -71.4% (active).

On to `O=C1c2ccccc2C(=O)N1/N=C/c1ccc2c(c1)OCO2`, for which the growth in the test with DU-145 prostate is 116% (inactive); with K-562 leukemia, 99.8% (inactive); with MALME-3M melanoma it was 110% (inactive); in the test on MDA-MB-231 breast it was 87.2% (inactive); in the test on RXF 393 renal, 107% (inactive); in the test on SF-268 CNS, 103% (inactive). Also, the growth with SF-295 CNS is 129% (inactive); in the test on SF-539 CNS, 101% (inactive); in the test with UACC-257 melanoma, 99.7% (inactive); with M14 melanoma, 99.7% (inactive).

For the compound `Nc1nc(SC/C=C/CCl)c2[nH]cnc2n1`, the growth was 110% (inactive) in the test on DU-145 prostate; 103% (inactive) and 90.7% (inactive) in the test with K-562 leukemia; 114% (inactive) and 92.3% (inactive) in the test on MALME-3M melanoma; 112% (inactive) and 102% (inactive) in the test on MDA-MB-231 breast; 112% (inactive) and 133% (inactive) in the test on RXF 393 renal; 104% (inactive) and 107% (inactive) with SF-268 CNS. Besides, the growth in the test on SF-295 CNS was 97.2% (inactive) and 112% (inactive); in the test with SF-539 CNS it was 114% (inactive) and 97.5% (inactive); with UACC-257 melanoma, 94.7% (inactive) and 102% (inactive); in the test on M14 melanoma it was 107% (inactive) and 98.9% (inactive).

`CCN(CC)CCCC(C)Nc1ccnc2cc(Oc3ccccc3)ccc12` (stereo not given): the growth with DU-145 prostate was 91.4% (inactive) and 87.4% (inactive); in the test with K-562 leukemia it was 1.73% (active) and 41.2% (inactive); in the test with MALME-3M melanoma it was 78% (inactive) and 89.4% (inactive); in the test on MDA-MB-231 breast, 40.1% (inactive) and 34.1% (inactive); with RXF 393 renal it was 17.8% (inactive) and 70.7% (inactive); with SF-268 CNS it was 54.5% (inactive) and 67.1% (inactive). Also, the growth in the test on SF-295 CNS was 81.5% (inactive) and 74.9% (inactive); with SF-539 CNS, 1.83% (active) and 4.93% (active); in the test with UACC-257 melanoma it was -67.2% (active) and -56.4% (active); in the test with M14 melanoma, -43.4% (active) and -81.6% (active).

For the compound `COc1cc(NS(C)(=O)=O)ccc1Nc1c2ccccc2nc2c(C)cccc12`, the growth with DU-145 prostate was -8.9% (active) and 7.58% (active); in the test on K-562 leukemia, 8.6% (active) and 7.61% (active); in the test on MALME-3M melanoma it was -3.04% (active) and 29.4% (inactive); with MDA-MB-231 breast it was 36.7% (inactive); with RXF 393 renal, -2.83% (active) and 8.08% (active); in the test with SF-268 CNS, 2.5% (active) and 16.2% (inactive). For the same compound, the growth in the test on SF-295 CNS is -24.8% (active); in the test with SF-539 CNS it was -35.6% (active) and -30.6% (active); in the test on UACC-257 melanoma, 16.1% (inactive); in the test with M14 melanoma, 19.4% (inactive) and 11.8% (inactive).

Take `CCN(CC)CCC(CNc1c2ccc([N+](=O)[O-])cc2nc2cc(OC)c(OC)cc12)c1ccccc1` (stereo not given): the growth was -85.2% (active) and -100% (active) in the test on DU-145 prostate; -18.8% (active) in the test on K-562 leukemia; -80.1% (active) and -89.1% (active) with MALME-3M melanoma; -58.4% (active) and -94.9% (active) in the test with MDA-MB-231 breast; -89.8% (active) in the test on RXF 393 renal; -48.5% (active) and -98.7% (active) with SF-268 CNS. The growth was 3.98% (active) and -90.3% (active) with SF-295 CNS; -86.9% (active) and -100% (active) in the test on SF-539 CNS; -41.2% (active) and -97.1% (active) with UACC-257 melanoma; -63.2% (active) and -97.4% (active) in the test with M14 melanoma.

Regarding `CC(C(=O)O)n1cc(C#N)c(=O)[nH]c1=O` (stereo not given), the growth in the test on DU-145 prostate is 124% (inactive) and 107% (inactive); with K-562 leukemia, 104% (inactive); with MALME-3M melanoma, 102% (inactive) and 116% (inactive); in the test with MDA-MB-231 breast, 109% (inactive) and 103% (inactive); in the test with RXF 393 renal, 110% (inactive) and 115% (inactive); in the test on SF-268 CNS it was 96.8% (inactive) and 99.7% (inactive). Besides, the growth is 93.3% (inactive) and 102% (inactive) with SF-295 CNS; 95.8% (inactive) and 102% (inactive) in the test with SF-539 CNS; 89% (inactive) and 108% (inactive) with UACC-257 melanoma; 120% (inactive) and 107% (inactive) in the test on M14 melanoma.

In the case of `Nc1ccccc1Nc1ccccc1`, the growth is 100% (inactive) and 93.4% (inactive) in the test on DU-145 prostate; 67.8% (inactive) and 85.5% (inactive) with K-562 leukemia; 117% (inactive) and 136% (inactive) with MALME-3M melanoma; 82.1% (inactive) and 71.7% (inactive) in the test with MDA-MB-231 breast; 122% (inactive) and 129% (inactive) with RXF 393 renal; 90.4% (inactive) and 77.8% (inactive) with SF-268 CNS. The growth was 98.4% (inactive) in the test on SF-295 CNS; 94.8% (inactive) and 78.5% (inactive) in the test with SF-539 CNS; 86.1% (inactive) and 115% (inactive) with UACC-257 melanoma; 106% (inactive) and 102% (inactive) in the test with M14 melanoma.

Take `Cc1cc(O)c(C(C)C)cc1S(=O)(=O)O` (tested in a mixture with another compound): the growth with DU-145 prostate was 120% (inactive) and 5.68% (active) and 115% (inactive); in the test with K-562 leukemia, 111% (inactive) and 3.5% (active) and 104% (inactive); in the test with MALME-3M melanoma, 99.7% (inactive) and 47.1% (inactive) and 93.1% (inactive); in the test with MDA-MB-231 breast, 107% (inactive) and 10.3% (inactive) and 90.1% (inactive); in the test on RXF 393 renal, 97.3% (inactive) and 8.53% (active) and 118% (inactive); in the test with SF-268 CNS, 101% (inactive) and 22% (inactive) and 109% (inactive). The growth was 101% (inactive) and 77.7% (inactive) in the test with SF-295 CNS; 93.1% (inactive) and 4.98% (active) and 94.7% (inactive) with SF-539 CNS; 92.6% (inactive) and 40.4% (inactive) and 94.9% (inactive) in the test on UACC-257 melanoma; 91.5% (inactive) and -39.1% (active) and 106% (inactive) with M14 melanoma.

As for `O=C(CN1CCN(c2cc3c(cc2F)c(=O)c(C(=O)O)cn3C2CC2)CC1)Nc1ccc(Cl)cc1`, the growth with DU-145 prostate was 99.1% (inactive) and 103% (inactive); in the test on K-562 leukemia it was 68.1% (inactive) and 67.9% (inactive); with MALME-3M melanoma, 91.8% (inactive) and 91.1% (inactive); in the test on MDA-MB-231 breast, 60.2% (inactive) and 70.1% (inactive); with RXF 393 renal, 74.7% (inactive) and 84.3% (inactive); in the test with SF-268 CNS it was 91.2% (inactive) and 92.5% (inactive). For the same compound, the growth with SF-295 CNS was 87.9% (inactive) and 96.6% (inactive); with SF-539 CNS, 86.9% (inactive) and 85.6% (inactive); in the test with UACC-257 melanoma, 57% (inactive) and 88.4% (inactive); in the test with M14 melanoma, 81.8% (inactive) and 92% (inactive).

Take `O=C(Nc1cccc(-n2ccc3c(NC(=O)c4ccccc4)nccc32)c1)c1ccc(Cl)c(C(F)(F)F)c1`: the growth is -36% (active) and 61.6% (inactive) in the test with DU-145 prostate; 2.58% (active) and 27.6% (inactive) in the test with K-562 leukemia; -35.4% (active) in the test with MALME-3M melanoma; -11.2% (active) and 81.4% (inactive) in the test with MDA-MB-231 breast; -89.4% (active) and 94.8% (inactive) in the test on RXF 393 renal; -44.1% (active) in the test with SF-268 CNS. Besides, the growth was -53.7% (active) and 38.4% (inactive) in the test on SF-295 CNS; -66% (active) and 52.8% (inactive) in the test on SF-539 CNS; 65.2% (inactive) in the test with UACC-257 melanoma; -29.6% (active) and 64% (inactive) with M14 melanoma.

For the compound `COc1cc2c(Nc3ccc(Cl)c(Cl)c3F)ncnc2cc1OCC1C[C@@H]2CN(C)C[C@@H]2C1` (stereo not given in full), the growth in the test with DU-145 prostate was -83.6% (active) and 25.4% (inactive); in the test on K-562 leukemia it was -39.5% (active) and -0.692% (active); with MALME-3M melanoma, -93.5% (active) and -34.7% (active); in the test with MDA-MB-231 breast, -87.5% (active) and -9.5% (active); in the test with RXF 393 renal it was -95.2% (active) and -65.2% (active); in the test with SF-268 CNS it was -70.2% (active) and 24% (inactive). The growth was -93.6% (active) and -55.7% (active) with SF-295 CNS; -93.9% (active) and 17.5% (inactive) in the test on SF-539 CNS; -87.8% (active) and -64% (active) in the test with UACC-257 melanoma; -71.1% (active) and -62.8% (active) with M14 melanoma.

In the case of `O[C@H](c1cc(C(F)(F)F)nc2c(C(F)(F)F)cccc12)[C@@H]1CCCCN1`, the growth in the test on DU-145 prostate was 67% (inactive) and 70.2% (inactive); in the test with K-562 leukemia it was 8.6% (active) and 11.9% (inactive); in the test with MALME-3M melanoma it was 89.6% (inactive) and 82.2% (inactive); in the test with MDA-MB-231 breast it was 15.1% (inactive) and 17.7% (inactive); with RXF 393 renal, 44% (inactive) and 43.3% (inactive); in the test with SF-268 CNS it was 57.9% (inactive) and 56.6% (inactive). The growth is 93.6% (inactive) in the test with SF-295 CNS; 81.1% (inactive) and 75.6% (inactive) with SF-539 CNS; 58.1% (inactive) and 75.4% (inactive) in the test with UACC-257 melanoma; 67.2% (inactive) and 71.8% (inactive) in the test on M14 melanoma.

Take `OC1CCC(Oc2cccc3cnc(Nc4ccc5nc[nH]c5c4)nc23)CC1` (stereo not given): the growth with DU-145 prostate is 13.2% (inactive) and 48% (inactive); in the test on K-562 leukemia, 9.4% (active) and 54% (inactive); in the test with MALME-3M melanoma, -8.81% (active) and 86.7% (inactive); in the test with MDA-MB-231 breast, 2.87% (active) and 44.5% (inactive); in the test on RXF 393 renal, -16.8% (active) and 23% (inactive); with SF-268 CNS it was 1.49% (active) and 45.4% (inactive). Also, the growth was 13.1% (inactive) and 62.2% (inactive) with SF-295 CNS; -34.1% (active) and 32% (inactive) in the test with SF-539 CNS; -24.7% (active) and 44.8% (inactive) in the test on UACC-257 melanoma; -9.41% (active) and 49.1% (inactive) in the test on M14 melanoma.

For the compound `C1CCCCNCCC1`, the growth with DU-145 prostate was 118% (inactive); in the test on K-562 leukemia, 104% (inactive); in the test with MALME-3M melanoma, 106% (inactive); in the test with MDA-MB-231 breast it was 101% (inactive); in the test on RXF 393 renal, 103% (inactive); with SF-268 CNS, 109% (inactive). Moreover, the growth in the test on SF-295 CNS is 104% (inactive); in the test with SF-539 CNS, 113% (inactive); in the test on UACC-257 melanoma it was 100% (inactive); in the test on M14 melanoma it was 105% (inactive).
